For 25 molecules, Potency results are on record in PubChem BioAssay (NCATS).

Structures are written as SMILES. Several values for one entry are separate records, joined by “and”; a condition that tells them apart may be missing. Equal entries are not always repeated. Inconclusive results are not listed. Activity calls are given as the source filed them. Unless noted, the call rests on the fitted dose curve; in most records, active means well fitted inhibition curve with a large enough effect; inconclusive means small, poorly fitted or top-dose-only effect; inactive means no such curve, though single readings can be large or run the other way.

Test [1] deals with Aldehyde dehydrogenase, mitochondrial (Homo sapiens) (UniProt P05091). Nature of the test: qHTS for Inhibitors of the Aldehyde Dehydrogenase Family (ALDH2) Confirmatory screens (AID 2061303; active means well fitted inhibition curve with a large enough effect; title and protocol of this record describe different tests; further: nearly all actives have a fitted effect of over 45% in size; further: potency means the concentration at half of the fitted maximal effect).
The nature of test [2]: qHTS for Inhibitors of the Aldehyde Dehydrogenase Family (ALDH1A2, ALDH1A3, ALDH2, ALDH3A1) (AID 2061307; further: nearly all actives have a fitted effect of over 50% in size; on Potency: test system not described further here; potency means the concentration at half of the fitted maximal effect). (In general: Quantitative high-throughput screening tests each substance at several concentrations.)
Test [3] deals with Retinaldehyde dehydrogenase 3 (Homo sapiens) (UniProt P47895). Nature of the test: qHTS for Inhibitors of the Aldehyde Dehydrogenase Family (ALDH1A3) Confirmatory screens (AID 2061311). Further: nearly all actives have a fitted effect of over 60% in size. Further: potency means the concentration at half of the fitted maximal effect.
Test [4] deals with Retinal dehydrogenase 2 (Homo sapiens) (UniProt O94788). Nature of the test: qHTS for Inhibitors of the Aldehyde Dehydrogenase Family (ALDH1A2) Confirmation screens (AID 2061314). Further: nearly all actives have a fitted effect of over 65% in size. Further: potency means the concentration at half of the fitted maximal effect.
For test [5], the target named is Retinaldehyde dehydrogenase 3 (Homo sapiens) (UniProt P47895). Nature of the test: qHTS for Inhibitors of the Aldehyde Dehydrogenase Family (ALDH1A3) Primary screen (AID 2061315).
In test [6] the target is Aldehyde dehydrogenase 1A1 (Homo sapiens) (UniProt P00352). Nature of the test: qHTS for Inhibitors of the Aldehyde Dehydrogenase Family (ALDH1A1) Confirmatory screens (AID 2061316). Further: nearly all actives have a fitted effect of over 65% in size. Further: potency means the concentration at half of the fitted maximal effect.

For the molecule `CCn1cc2nc(SCc3ccc(C)cc3)n(CCc3ccccc3)c(=O)c2n1`, the Potency is 14.1 µM (active) in test [1], 10 µM (active) in test [2], 0.447 µM (active) in test [3] and 7.94 µM (active) in test [4].
Consider `Cc1noc(C)c1-c1cccc(-c2nn3c(=O)cc(N4CCNCC4)nc3s2)c1`, for which the Potency in test [1] is 3.98 µM (active); in test [2], 0.891 µM (active); in test [3] it was 17.8 µM (active); in test [4], 6.31 µM (active). Moreover, in test [5], the Potency result is “inactive”.
As for `CCOc1cc(CNc2ccc(C(=O)O)cc2)ccc1OCc1ccccc1`, the Potency in test [1] is 2 µM (active); in test [3] it was 0.199 µM (active); in test [4], 2.57 µM (active); in test [6] it was 6.47 µM (active). Besides, the Potency result in test [2] is “inactive”.
Turning to `COc1ccc2c(c1)CCc1sc(NC(=O)c3ccc(Cl)cc3)nc1-2`, the Potency in test [1] was 15.8 µM (active); in test [2] it was 3.24 µM (active); in test [3], 16.2 µM (active); in test [6], 4.58 µM (active).
Consider `O=C(O)c1cccc(-n2[nH]c(-c3ccccc3)cc2=O)c1`, for which the Potency was 11.2 µM (active) in test [1]; 5.01 µM (active) in test [2]; 15.8 µM (active) in test [3]; 7.98 µM (active) in test [4]; 25.1 µM (active) in test [6].
Consider `CN(CC(=O)Nc1ccc(N2CCOCC2)cc1)Cc1c(O)ccc2ccccc12`, for which the Potency in test [1] was 11.3 µM (active); in test [2], 2.83 µM (active); in test [3], 15.9 µM (active); in test [4] it was 10.1 µM (active); in test [6], 2.52 µM (active).
Take `COc1ccccc1-c1cc(NCCc2ccccn2)c2onc(C)c2n1`: the Potency entry in test [1], in test [2], in test [4] and in test [6] was “inactive” in each case. Moreover, the Potency in test [3] was 22.4 µM (active).
For `O=C1c2ccccc2C(=O)N1c1cccc2ccncc12`, the Potency entry in test [1], in test [2], in test [3] and in test [5] was “inactive” in each case.
Regarding `CCOc1ccc(NC(=O)Cn2c(Nc3cc(C)cc(C)c3)nc(C)cc2=O)cc1`, the Potency in test [1] was 15.8 µM (active). Moreover, the Potency result in test [2], in test [3] and in test [6] was “inactive” in each case.
With `Oc1ccc(CNc2ccccc2F)c2cccnc12`, the figures for the Potency in test [1], in test [4] and in test [6] were 2.83 µM (active), 5.65 µM (active) and 2.25 µM (active), respectively. Further, the Potency result in test [2] and in test [3] was “inactive” in each case.
Take `COc1ccc(-c2nc3cccc(OC)c3c(=O)n2Cc2ccccc2)cc1COc1ccc(NC(C)=O)cc1`: the Potency in test [1] is 28.2 µM (active); in test [2] it was 2.01 µM (active); in test [3], 25.1 µM (active); in test [6], 12.7 µM (active).
On to `COc1ccc(S(=O)(=O)Nc2cccc(-c3ccc(N4CCCCCC4)nn3)c2)c(OC)c1`, for which the Potency in test [1] is 28.2 µM (active); in test [2] it was 28.2 µM (active) and 2.51 µM (active). For the same molecule, the Potency entry in test [3], in test [4] and in test [6] was “inactive” in each case.
For `COc1ccc(N2CCN(c3nc(C(=O)NCc4cccc(C)c4)cs3)CC2)cc1`, the Potency entry in test [1], in test [3], in test [4] and in test [6] was “inactive” throughout. Also, the Potency in test [2] was 2.51 µM (active).
As for `COc1ccc(-c2nc(CNS(=O)(=O)c3ccc(F)cc3)cs2)cc1`, the Potency in test [1] was 11.2 µM (active). For the same molecule, the Potency result in test [2], in test [3] and in test [6] was “inactive” throughout.
On to `O=C(NCc1ccc(F)c(F)c1)c1ccc2nnc(-c3cccc(C(F)(F)F)c3)n2c1`, for which the Potency result in test [1], in test [3], in test [4] and in test [6] was “inactive” each time. The Potency in test [2] was 8.91 µM (active).
Consider `CCc1ccc(-n2c(SCc3cccc(F)c3)nc3[nH]ncc3c2=O)cc1`, for which the Potency result in test [1], in test [2] and in test [4] was “inactive” in each case. In addition, the Potency was 15.8 µM (active) in test [3] and 1.82 µM (active) in test [6].
Turning to `COc1cccc(-c2nc(SCc3ccc(C)cc3)n3[nH]c(=O)cc3n2)c1`, the Potency entry in test [1], in test [2], in test [4] and in test [6] was “inactive” each time. Further, in test [3], the Potency was 7.08 µM (active).
Turning to `N#Cc1ccc(-c2ccc(CNc3ccc(N4CCOCC4)cc3)o2)cc1`, the Potency in test [1] is 0.04 µM (active); in test [2] it was 0.565 µM (active); in test [3] it was 15.9 µM (active); in test [6], 7.98 µM (active).
Turning to `CC[C@H](CO)Nc1nc(Nc2cccc(-c3ccccn3)c2)c2ncn(C(C)C)c2n1`, the Potency entry in test [1], in test [2], in test [3] and in test [5] was “inactive” in each case.
Take `Cc1ccc2c(c1)-c1c(cnn1CC(=O)N1CCN(c3cccc(C(F)(F)F)c3)CC1)CO2`: the Potency result in test [1], in test [3], in test [4] and in test [6] was “inactive” throughout. Besides, the Potency in test [2] was 10 µM (active).
As to `COc1cccc(-c2ccc(CNc3ccc(N4CCN(C(=O)OC(C)(C)C)CC4)cc3)o2)c1`, the values for the Potency in test [1] and in test [2] were 11.3 µM (active) and 14.2 µM (active), respectively. For the same molecule, the Potency result in test [3] and in test [5] was “inactive” each time.
`CC(=O)c1ccc(NC(=O)CSc2ccc3nc(-c4ccccc4)cn3n2)cc1`: the Potency is 22.9 µM (active) in test [1]; 0.0576 µM (active) in test [2]; 0.258 µM (active) in test [3]; 15.8 µM (active) in test [4]; 1.82 µM (active) in test [6].
Turning to `CCc1ccc(CN2CCC(C(=O)Nc3ccc(Oc4cccnc4)cc3)CC2)o1`, the Potency in test [1] was 5.01 µM (active). The Potency entry in test [2], in test [3] and in test [6] was “inactive” each time.
As to `O=C(Nc1cncc(-c2cccc3ccccc23)c1)c1cccs1`, the Potency entry in test [1] and in test [5] was “inactive” each time. The Potency in test [2] is 5.62 µM (active); in test [3], 20.1 µM (active).
With `CC(=O)c1ccc(N2CCN(S(=O)(=O)c3ccc4c(c3)C(C)(C)C(=O)N4)CC2)cc1`, the Potency result in test [1], in test [2], in test [4] and in test [6] was “inactive” in each case. For the same molecule, the Potency in test [3] was 5.01 µM (active).
